Compound activity deposited in PubChem by Buhrlage Lab, Dana-Farber Cancer Institute and Novartis Institutes for BioMedical Research (Cambridge, Mass).
USP8 block – inhibitors of human USP8 deubiquitinase; Ubiquitin carboxyl-terminal hydrolase 8 (Homo sapiens), P40818; inhibition, % at 20 µM; purified USP8, Ub-rhodamine cleavage fluorescence, 30 min; 47,000 tested, 4.2% active; AID 1645853, 2021
USP17 block – inhibitors of human USP17 deubiquitinase; purified USP17, Ub-rhodamine cleavage fluorescence, 3 h; 47,000 tested, 6.5% active; AID 1645855, 2021; Ubiquitin carboxyl-terminal hydrolase 17-like protein 5 (Homo sapiens), A8MUK1; inhibition, % at 50 µM
Target sequence (A8MUK1 whole entry, looked up): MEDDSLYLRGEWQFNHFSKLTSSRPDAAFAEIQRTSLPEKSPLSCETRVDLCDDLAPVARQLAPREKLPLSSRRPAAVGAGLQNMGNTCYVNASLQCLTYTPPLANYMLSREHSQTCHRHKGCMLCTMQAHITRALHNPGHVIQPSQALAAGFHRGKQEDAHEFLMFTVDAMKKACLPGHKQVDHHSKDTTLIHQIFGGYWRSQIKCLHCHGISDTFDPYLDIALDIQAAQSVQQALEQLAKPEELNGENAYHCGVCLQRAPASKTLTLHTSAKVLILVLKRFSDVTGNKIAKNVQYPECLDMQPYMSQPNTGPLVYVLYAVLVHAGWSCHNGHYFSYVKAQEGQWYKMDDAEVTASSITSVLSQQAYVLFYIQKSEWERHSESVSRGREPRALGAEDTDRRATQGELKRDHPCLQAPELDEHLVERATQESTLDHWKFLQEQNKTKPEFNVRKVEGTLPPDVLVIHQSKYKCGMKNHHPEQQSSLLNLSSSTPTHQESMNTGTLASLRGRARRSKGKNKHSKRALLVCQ
USP30 inh – inhibitors of human USP30 deubiquitinase | Ubiquitin carboxyl-terminal hydrolase 30 (Homo sapiens), Q70CQ3 | purified USP30, Ub-rhodamine cleavage fluorescence | inhibition, % at 25 µM | 47,000 tested, 5.3% active | AID 1645860, 2021
USP28 inh – inhibitors of human USP28 deubiquitinase; purified USP28, Ub-rhodamine cleavage fluorescence, 30 min; inhibition, % at 25 µM; 47,000 tested, 3% active
Starred values were filed as active, the others as inactive; i = inactive; x = no result shown. Shown are actives, neighbours in structure and some others; about 13% of the full set was active somewhere. No stated cut-off is given here; in the data, active means inhibition above about 30%; inactive means the rest.

SMILES	USP8 block	USP17 block	USP30 inh	USP28 inh
CC(C)(C)C(=O)Nc1ccc(N2CCCC2)c(S(=O)(=O)Nc2cccc(C(F)(F)F)c2)c1	-6	0	21	5
COc1cccc(CN2CCc3nc(C(=O)N4CCCC4)sc3CC2)c1	-19	-2	7	-2
O=C(NCCc1nc2ccccc2n1CCCOc1ccccc1Cl)C1CCCCC1	74*	83*	79*	24
CCOc1ccc(S(=O)(=O)N(C)c2ccc(OCC(=O)Nc3ccccc3)cc2)cc1	2	-4	-47	8
CC(C)[C@H](NC(=O)C1CCN(C(=O)[C@@H]2CCCN2C(=O)OC(C)(C)C)CC1)C(=O)O	4	6	13	3
O=C1NCc2ccccc2CC12CCN(Cc1ccccc1F)CC2	-31	-18	-14	-11
O=C(NCc1cccnc1)C1CCN(c2cc(N3CCOCC3)ncn2)CC1	5	11	43*	13
COc1cc2c(=O)n(CCC(=O)NC3CCCC3)c(=O)n(CC(=O)Nc3cccc(Cl)c3)c2cc1OC	-29	42*	24	18
C/C=C/C=C/C=C/C(=O)N[C@@H]1CCCNC(=O)[C@H](C)N(C)C(=O)[C@H](C(C)C)N(C)C1=O	-31	-68	-97	-9
Cc1ccc(C(O)Cn2cc(C(=O)Nc3ccccc3)nn2)cc1 (configuration not stated)	21	25	35*	18
Cc1cc(Cl)ccc1NC(=O)CCN1C(=O)c2cccnc2Sc2ccccc21	-4	-4	-4	-9
COc1ccc(Oc2nc(F)c(Cl)c3c2N(CC2CCCO2)CCS3(=O)=O)cc1 (configuration not stated)	69*	33*	-51	17
Cc1cccc(NC(=O)Cn2c(C)nc3c(c2=O)CCN(Cc2ccccc2)C3)c1C	14	30*	-2	0
Cc1cccc(NC(=O)CNc2nc(Nc3ccccc3)nc(Nc3ccccc3)n2)c1	14	x	32*	15
COc1ccc(CNS(=O)(=O)c2ccc3[nH]c(=O)ccc3c2)cc1	1	47*	x	x
CC(=O)Nc1ccc(S(=O)(=O)N2CCC(C(=O)Nc3ccc4cc[nH]c4c3)CC2)cc1	16	0	-3	21
COc1cc(Br)c(-c2nc3ccccc3s2)cc1OC	-36	0	0	-9
O=C1Nc2cccnc2N2CCCC12 (configuration not stated)	15	0	-16	-9
Cc1ccccc1NC(=O)CCc1cccc2[nH]ccc12	20	14	8	-1
O=C(Nc1ccc(F)cc1)Nc1ccc2ccccc2n1	51*	18	31*	10
Cc1cc(=O)n2[nH]c(CNc3cccc(Cl)c3)nc2n1	-21	-14	-19	0
Cc1ccc(CNC(=O)Cn2cnc3c(cnn3-c3cccc(Cl)c3)c2=O)cc1	7	1	9	61*
COC(=O)CCC(c1ncc(C(F)(F)F)cc1Cl)S(=O)(=O)c1ccccc1 (configuration not stated)	31*	44*	58*	23
CC(=O)Nc1ccc(OCC(O)CN2CCc3ccccc3C2)cc1 (configuration not stated)	13	9	26	7
CC1CC(C)CN(C(=O)Cn2c(C(=O)OC(C)C)cc3c2ccn3C)C1 (configuration not stated)	-159	-149	i	-205
SMILES	USP8 block	USP17 block	USP30 inh	USP28 inh
Cn1c(=O)n([C@@H](Cc2ccccc2)C(=O)NCc2ccc(F)cc2)c(=O)c2ccccc21	20	13	46*	26
CC1CCN(C(=O)c2cn(-c3ccc(S(=O)(=O)N4CCCC(C)C4)cn3)cn2)CC1 (configuration not stated)	9	8	16	2
Cc1cccc(Cl)c1NC(=O)Nc1ccc(NC(=O)c2ccccc2O)cc1	42*	53*	-101	-22
COc1ccc(N(Cc2cc3cc(OC)ccc3[nH]c2=O)S(=O)(=O)c2ccccc2)cc1	-21	-1	-2	-4
O=C(Nc1nccn(-c2cccc(F)c2)c1=O)c1ccccn1	-190	49*	91*	72*
COc1ccc(C2CC(=O)Nc3n[nH]c(-c4ccccc4)c32)cc1OC (configuration not stated)	11	15	70*	20
FC(F)(F)c1cccc(CSc2ccc3nnc(-c4ccccn4)n3n2)c1	2	-1	32*	78*
O=C(Nc1ccc(-c2nc3ccccc3o2)cc1)c1ccc(S(=O)(=O)N2CCc3ccccc3C2)cc1	-10	35*	34*	4
c1ccc2sc(CN3CCCCC3c3nc4ccccc4s3)nc2c1 (configuration not stated)	-114	-41	-112	-32
CCCCCCCCCCCC1=C(O)C(=O)C=C(O)C1=O	60*	100*	97*	98*
Cc1cccc(NC(=O)Nc2ccc(C)c(C)c2)c1	16	10	31*	19
O=C(c1ccccc1)c1cccc2c1NCC2	23	16	20	43*
COc1cccc(C(=O)NCCSc2ccc(Cl)cc2)c1	23	35*	24	44*
CC(C)CCNC(=O)C1(C)CN(S(=O)(=O)c2ccccc2)CC(=O)N1c1ccc(Cl)cc1 (configuration not stated)	1	-4	-7	5
Cc1cc(-c2nccn2C)nc(CC2CCN(S(C)(=O)=O)CC2)n1	5	5	-4	-6
COc1ccc(/C=C/C(=O)Nc2ccc(C)cn2)cc1	9	70*	x	x
Cc1ocnc1C(=O)N1CCC2(C/C=C/CCOc3ccccc3C(=O)NC2)CC1	21	14	25	11
C[C@@]12c3ccc4c(c3C(=O)c3occ(c31)C(O)C[C@H]2O)CCC4=O (some centres not stated)	-334	57*	-104	-6
O=C(/C=C/c1cccc([N+](=O)[O-])c1)N1CCc2ccccc21	84*	0	-8	8
COc1cccc(NS(=O)(=O)c2ccc3c(c2)N(C)CCO3)c1	-2	-5	-5	-1
O=S(=O)(c1ccccc1F)N1CCCN(c2nc3cccnc3s2)CC1	-58	-6	11	8
O=C(COc1ccc(N2CC(C(=O)NCc3ccc4c(c3)OCO4)CC2=O)cc1)Nc1ccc(Cl)cc1 (configuration not stated)	25	36*	15	5
CC(OC(=O)CNC(=O)c1ccc(Br)cc1)C(=O)Nc1ccc2c(c1)OCCO2 (configuration not stated)	-11	66*	24	23
Nc1ccc(Cn2cnc(-c3nc(-c4ccc(F)cc4)no3)c2)cc1	8	2	0	13
Clc1ccc(-c2cc3n(c2)CCc2cc4c(cc2-3)OCO4)cc1	70*	30	-154	0
Cn1c(CNS(=O)(=O)c2ccc(Br)cc2)nnc1SCc1ccc(Cl)c(Cl)c1	-10	0	35*	41*
CNC(=O)c1cnn2c(C3CCCCN3C(=O)CC3CCCCC3)ccnc12 (configuration not stated)	0	7	18	5
O=c1c2c(nc3nc(C(c4ccccc4)c4ccccc4)[nH]n13)CCC2	10	14	17	8
